Bioassay records: PubChem BioAssay, National Center for Advancing Translational Sciences (NCATS)
Hits are enriched below; roughly 6.7% of the tested compounds scored in any of these assays.
SW480 rerep: inducers of DNA re-replication in SW480 colon cancer cells. SW480 DNA re-replication, Hoechst DNA content imaging, 48 h. Potency, µM (doses to about 46.1 µM), inactives show top-dose re-replication activation, actives largely listed as activators. actives 1.8% (n = 340,000). AID 624297; also: % of control where 0% means no effect; nearly all actives have a fitted effect of over 55% in size
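First, 250 cells per well were seeded. Next, compound or vehicle (23 nL) was pinned in, plates sat 48 hr at 37 C. Finally Hoechst was added for 40 min before fluorescence scanning.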
KB-V1 MDR tox: KB-V1 MDR subline cytotoxicity. KB-V1 MDR cells viability, CellTiter-Glo, 72 h. Potency, µM (series often up to 46.1 µM), actives largely listed as cytotoxic. actives 3.4% (n = 400,000). AID 1347076; also: % is scaled to controls: 0 for no effect and ±100 for the full control effect; nearly all actives have a fitted effect of over 60% in size
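Following 72 h at 37 degrees C with compound, KB-V1 cell viability was read by CellTiter-Glo luminescence, medium being phenol-red-free DMEM plus 10% FBS; concentration-response parameters came from normalized, curve-fitted qHTS data.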
KB-3-1 tox: KB-3-1 parental cell cytotoxicity | AID 1347075 | Potency, µM (series often up to 46.1 µM), most hits filed as cytotoxic | KB-3-1 viability, CellTiter-Glo ATP luminescence, 72 h | actives 1.4% (n = 400,000); also: % is scaled to controls: 0 for no effect and ±100 for the full control effect; nearly all actives have a fitted effect of over 60% in size
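Cells are dispensed, compounds pinned in, plates held at 37 °C for 72 h, then CellTiter-Glo is added and luminescence read after 10 minutes. Cell line: parental KB-3-1 in phenol-red-free DMEM, 10% FBS.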
MCF10A rereplic: DNA re-replication induction in MCF 10a cells; Potency, µM (highest dose often 46.1 µM), inactives show at the highest dose activity, positive = re-replication, usual class: activators; actives 2.9% (n = 350,000); MCF 10A DNA re-replication, Hoechst nuclear intensity, 48 h; AID 624296; also: % of control where 0% means no effect; nearly all actives have a fitted effect of over 50% in size
PINK1 modulator: changes PINK1 expression; Potency, µM (titrated, usually from 76.6 µM), without a hit: top-dose activation (PINK1 increase), actives largely listed as activators; AID 624263; PINK1 immunofluorescence, high-content cytometry, 24 h; actives 0.2% (n = 410,000); active = well fitted activation curve with a large enough effect; inconclusive = small, poorly fitted or top-dose-only effect; cell line not stated here; also: % of control where 0% means no effect; nearly all actives have a fitted effect of over 65% in size
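A stable cell line was treated with compounds at 5 concentrations for 24 hours, with CCCP as control. PINK1 levels and mitochondrial localization were measured by immunofluorescence with mitochondrial, cell and nuclear markers after fixation, read by laser-scanning cytometry.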
* marks the source's active call; other numbers are inactive results; i = inactive; ? = inconclusive; . = no result shown; [ ] = another dose, or the depositor's remark. Unless noted, calls follow the shape of the dose curve; as a rule, active = well fitted curve in the direction sought with a large enough effect; inconclusive = small, poorly fitted or top-dose-only effect, or another doubt; inactive = no such curve, though single readings can be large; an effect the other way counts as inactive or inconclusive. Potency is read from the fitted curve at half-maximal effect.

SMILES	SW480 rerep	KB-V1 MDR tox	KB-3-1 tox	MCF10A rereplic	PINK1 modulator
CCc1noc(C)c1C(=O)OCC(=O)N(C)c1c(N)n(Cc2ccccc2)c(=O)[nH]c1=O	-4%	?	i	-1%	0%
COc1ccccc1CNC(=O)c1ccc(-c2nc(CS(=O)(=O)c3ccc(C)cc3)c(C)o2)cc1	.	i	i	.	2%
O=C(NCc1ccccc1)c1ccc(CS(=O)(=O)Cc2ccccc2F)o1	-21%	16µM*	i	-3%	0%
CCN(CC)S(=O)(=O)c1cccc(NC(=O)c2ccc(Br)cc2)c1	3%	6.5µM*	i	8%	0%
CC(=O)Nc1ccc(S(=O)(=O)N2CCSc3ccccc32)cc1	3.7µM*	i	5.8µM*	6.5µM*	2%
Cc1oc2cc3oc(=O)c(CCC(=O)NCCCN4CCOCC4)c(C)c3cc2c1C	-6%	i	i	3%	0%
COc1ccc(N2CC3=C(C2=O)C(c2ccc(Br)cc2)NC(=O)N3C)cc1 (stereo not drawn)	.	26µM*	i	.	-3%
COc1cccc2sc3cc(NCCCN4CCOCC4)ccc3c(=O)c12	29%	i	i	18µM*	-1%
CCCN(C(=O)CSc1nnc(-c2ccc3c(c2)OCO3)o1)C1CCS(=O)(=O)C1 (stereo not drawn)	.	i	i	.	3%
O=C(Nc1ccccc1)C1=C[C@H](c2ccc(C(F)(F)F)cc2)C[C@H](OCc2ccc(CO)cc2)O1	1%	i	i	26µM*	4%
Cc1nc2ccccc2c(=O)n1/N=C/c1cc(Br)ccc1O	21µM*	?	?	3%	3%
CN(CC(=O)Nc1ccccc1Br)C(=O)c1ccc(-c2ccc(Cl)cc2)o1	?	i	i	?	?
COc1ccc(CCNC(=O)CCc2c(C)nc3cc(-c4ccccc4)nn3c2C)cc1OC	.	i	i	.	1%
O=C(Cn1nc(-c2ccccc2)ccc1=O)NCCN1CCN(c2cccc(Cl)c2)CC1	-2%	5.8µM*	i	-1%	-4%[38.3 µM]
COc1ccc(CN2CCC(n3cc(C(=O)N4CCCC4)nn3)CC2)c(OC)c1C	.	.	.	.	0%
CC(C)C1Cc2c(sc(NC(=S)NC(=O)c3ccccc3)c2C#N)CO1 (stereo not drawn)	15%	i	i	23%	0%
Cc1ccc(CNc2ncnc3c2c(-c2ccccc2)cn3-c2cccc(Cl)c2)cc1	.	.	.	.	1%
CCCN(C)CCCOc1cc2nc(N3CCCN(C)CC3)nc(NC3CCN(C)CC3)c2cc1OC	.	i	?	.	-1%
Cc1noc(C)c1CSCC(=O)Nc1ccc(S(C)(=O)=O)cc1	1%	?	i	-3%	0%
COc1ccc(NC(=O)CCc2ccccc2)cc1S(=O)(=O)N1CCCCC1	-2%	5.2µM*	?	5%	1%
O=c1oc2ccccc2cc1-c1nc2c(s1)CCCC2	1.2µM*	?	?	1.2µM*	27%[38.3 µM]
Cc1cc(Nc2cccc([N+](=O)[O-])c2)n2c(nc3ccccc32)c1C#N	?	3.3µM*	5.2µM*	6.3µM*	?
CC(=O)Nc1ccc(/C=C(\C#N)C(=O)NC2CCCCC2C)cc1 (stereo not drawn)	3%	?	i	?	2%
COC(=O)c1ccc(NC(=O)COc2ccccc2C(=O)Nc2ccccc2)cc1	.	i	i	.	1%
Cc1ccc(Cl)cc1N1CCN(C(=O)c2ccc(NS(=O)(=O)c3c(C)noc3C)cc2)CC1	?	i	i	15µM*	3%
SMILES	SW480 rerep	KB-V1 MDR tox	KB-3-1 tox	MCF10A rereplic	PINK1 modulator
Cc1ccc(C)c(NC(=O)c2ccccc2O)c1	?	i	?	?	16µM*
Cc1cccc(/C=N/NC(=O)c2cc(-c3cccnc3)nc3c2c(C)nn3-c2ccccc2)c1	-2%	15µM*	i	?	?
CN(C)CCCCOc1ccc(F)cc1	-24%	i	i	2%	-1%
O=C1CN(C(=O)CCCc2c[nH]c3ccccc23)c2ccccc2N1	0%	i	i	16µM*	0%
CCCCN(CCCNC(=S)NCCCc1cnc[nH]1)c1ccc(Br)cn1	.	i	i	.	4%
CCOC(=O)C1=C(c2ccccc2)OC(N)=C(C#N)C1c1cccs1 (stereo not drawn)	-7%	?	i	-3%	11%[38.3 µM]
